# Many of the other results were omitted from the sample, so the strongest signals are more common in it than they were.
# B1: GH98CBM51-1 (Streptococcus pneumoniae) (protein)
# chain: MTYLSDMDWSSATHGDIDKTKTVQKDAPFTTGNKGEHTKISLLTSDDKVKYFDKGIGTVADSPSVISYDISGQGFEKFETYIGIDQSANSSRSDHAVVDRIEIEIDGKVVYSSSVTNPEGFRYNTQAQFISVTIPQNAKKISLKSFAGEHTWGDEVVFADAKLIKTVST
# Columns and labels:
# Assay in all cases: glycan array binding signal (z-score within array); higher = stronger binding
# Details in all cases: glycan notation: IUPAC condensed, linker removed
# [1] = biological target: Fuc(a1-2)Gal(b1-3)GalNAc(b1-3)Gal
# Method in brief: (§1)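 The binding signal is a Z-score computed within each array and averaged over linkers. Arrays of the same protein sequence at different concentrations or buffers were also averaged together. Data originate from 3228 arrays in the Consortium for Functional Glycomics database, kept only where the protein sequence was available.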
# [2] = biological target: Fuc(a1-2)Gal(b1-3)[Fuc(a1-4)]GlcNAc(b1-3)[Gal(b1-4)GlcNAc(b1-6)]Gal(b1-4)Glc
# Method in brief: as §1
# [3] = biological target: Fuc(a1-2)Gal(b1-4)GlcNAc
# Method in brief: as §1
# [4] = biological target: Fuc(a1-2)Gal(b1-4)GlcNAc(b1-3)GalNAc
# Method in brief: as §1
# [5] = biological target: Fuc(a1-2)Gal(b1-4)GlcNAc6S
# Method in brief: as §1
# [6] = biological target: Fuc(a1-2)Gal6S(b1-4)Glc
# Method in brief: as §1
# [7] = biological target: Fuc(a1-2)[Gal(a1-3)]Gal
# Method in brief: as §1
# [8] = biological target: Fuc(a1-2)[Gal(a1-3)]Gal(b1-4)GlcNAc
# Method in brief: as §1
# [9] = biological target: Fuc(a1-2)[Gal(a1-3)]Gal(b1-4)GlcNAc(b1-2)Man(a1-3)[Fuc(a1-2)[Gal(a1-3)]Gal(b1-4)GlcNAc(b1-2)Man(a1-6)]Man(b1-4)GlcNAc(b1-4)GlcNAc
# Method in brief: as §1
# [10] = biological target: Fuc(a1-2)[GalNAc(a1-3)]Gal(b1-3)GlcNAc(b1-2)Man(a1-3)[Fuc(a1-2)[GalNAc(a1-3)]Gal(b1-3)GlcNAc(b1-2)Man(a1-6)]Man(b1-4)GlcNAc(b1-4)GlcNAc
# Method in brief: as §1
# [11] = biological target: Fuc(a1-2)[GalNAc(a1-3)]Gal(b1-4)GlcNAc
# Method in brief: as §1
# [12] = biological target: Fuc(a1-2)[GalNAc(a1-3)]Gal(b1-4)GlcNAc(b1-2)Man(a1-3)[Fuc(a1-2)[GalNAc(a1-3)]Gal(b1-4)GlcNAc(b1-2)Man(a1-6)]Man(b1-4)GlcNAc(b1-4)GlcNAc
# Method in brief: as §1
# [13] = biological target: Fuc(a1-2)[GalNAc(a1-3)]Gal(b1-4)GlcNAc(b1-3)Gal(b1-4)GlcNAc
# Method in brief: as §1
# [14] = biological target: Fuc(a1-2)[GalNAc(a1-3)]Gal(b1-4)GlcNAc(b1-3)Gal(b1-4)GlcNAc(b1-3)Gal(b1-4)GlcNAc
# Method in brief: as §1
# [15] = biological target: Fuc(a1-3)[Gal(b1-4)]GlcNAc
# Method in brief: as §1
# [16] = biological target: Fuc(b1-3)GlcNAc
# Method in brief: as §1
# [17] = biological target: Gal(a1-3)Gal(b1-3)GlcNAc(b1-2)Man(a1-3)[Gal(a1-3)Gal(b1-3)GlcNAc(b1-2)Man(a1-6)]Man(b1-4)GlcNAc(b1-4)GlcNAc
# Method in brief: as §1
# [18] = biological target: Gal(a1-3)Gal(b1-4)GlcNAc(b1-3)GalNAc
# Method in brief: as §1
# [19] = biological target: Gal(a1-3)Gal(b1-4)[Fuc(a1-3)]GlcNAc
# Method in brief: as §1
# [20] = biological target: Gal(a1-6)Glc
# Method in brief: as §1
# [21] = biological target: Gal(b1-3)Gal
# Method in brief: as §1
# [22] = biological target: Gal(b1-3)GalNAc(b1-3)Gal(a1-4)Gal(b1-4)Glc
# Method in brief: as §1
# [23] = biological target: Gal(b1-3)GlcNAc
# Method in brief: as §1
# [24] = biological target: Gal(b1-4)GlcNAc(a1-6)Gal(b1-4)GlcNAc
# Method in brief: as §1
# [25] = biological target: GlcNAc(a1-3)Gal(b1-4)GlcNAc
# Method in brief: as §1
# [26] = biological target: GlcNAc(a1-4)Gal(b1-3)GlcNAc
# Method in brief: as §1
# [27] = biological target: GlcNAc(b1-4)GlcNAc(b1-4)GlcNAc(b1-4)GlcNAc(b1-4)GlcNAc(b1-4)GlcNAc
# Method in brief: as §1
# [28] = biological target: Kdn(a2-3)Gal(b1-4)Glc
# Method in brief: as §1
# [29] = biological target: Neu5Ac(a2-3)Gal(b1-3)GlcNAc6S
# Method in brief: as §1
# [30] = biological target: Neu5Ac(a2-3)Gal(b1-3)[Fuc(a1-4)]GlcNAc(b1-3)Gal(b1-3)[Fuc(a1-4)]GlcNAc
# Method in brief: as §1
# [31] = biological target: Neu5Ac(a2-3)Gal(b1-4)GlcNAc(b1-3)Gal(b1-4)[Fuc(a1-3)]GlcNAc
# Method in brief: as §1
# [32] = biological target: Neu5Ac(a2-3)Gal(b1-4)[Fuc(a1-3)]GlcNAc
# Method in brief: as §1
# [33] = biological target: Neu5Ac(a2-3)Gal(b1-4)[Fuc(a1-3)]GlcNAc6S
# Method in brief: as §1
# [34] = biological target: Neu5Ac(a2-3)[GalNAc(b1-4)]Gal(b1-4)Glc
# Method in brief: as §1
# [35] = biological target: Neu5Ac(a2-6)GlcNAc(b1-4)GlcNAc(b1-4)GlcNAc
# Method in brief: as §1
# [36] = biological target: Neu5Ac(a2-8)Neu5Ac(a2-8)Neu5Ac(a2-8)Neu5Ac(a2-3)[GalNAc(b1-4)]Gal(b1-4)Glc
# Method in brief: as §1
# [37] = biological target: Neu5Gc(a2-3)Gal(b1-4)[Fuc(a1-3)]GlcNAc
# Method in brief: as §1
binder,measurement,setting,value
B1,glycan array binding signal (z-score),[1],-0.187
same,glycan array binding signal (z-score),[2],-0.19
same,glycan array binding signal (z-score),[3],-0.191
same,glycan array binding signal (z-score),[4],-0.194
same,glycan array binding signal (z-score),[5],-0.194
same,glycan array binding signal (z-score),[6],-0.185
same,glycan array binding signal (z-score),[7],5.96
same,glycan array binding signal (z-score),[8],5.12
same,glycan array binding signal (z-score),[9],8.05
same,glycan array binding signal (z-score),[10],-0.122
same,glycan array binding signal (z-score),[11],5.07
same,glycan array binding signal (z-score),[12],5.04
same,glycan array binding signal (z-score),[13],5.55
same,glycan array binding signal (z-score),[14],4.91
same,glycan array binding signal (z-score),[15],-0.192
same,glycan array binding signal (z-score),[16],-0.193
same,glycan array binding signal (z-score),[17],-0.171
same,glycan array binding signal (z-score),[18],-0.191
same,glycan array binding signal (z-score),[19],-0.186
same,glycan array binding signal (z-score),[20],-0.186
same,glycan array binding signal (z-score),[21],-0.181
same,glycan array binding signal (z-score),[22],-0.191
same,glycan array binding signal (z-score),[23],-0.188
same,glycan array binding signal (z-score),[24],-0.186
same,glycan array binding signal (z-score),[25],-0.193
same,glycan array binding signal (z-score),[26],-0.189
same,glycan array binding signal (z-score),[27],-0.195
same,glycan array binding signal (z-score),[28],-0.191
same,glycan array binding signal (z-score),[29],-0.196
same,glycan array binding signal (z-score),[30],-0.184
same,glycan array binding signal (z-score),[31],-0.191
same,glycan array binding signal (z-score),[32],-0.191
same,glycan array binding signal (z-score),[33],-0.182
same,glycan array binding signal (z-score),[34],-0.196
same,glycan array binding signal (z-score),[35],-0.193
same,glycan array binding signal (z-score),[36],-0.184
same,glycan array binding signal (z-score),[37],-0.182

# Source: the supplement of paper PMC8728848
